Rows were chosen to be rich in hits. Some 3.1% of all compounds tested hit in one or more screens of this group.
Pin1 inhibitor = human Pin1 inhibition | Pin1 FP peptide displacement, HiFluor488, 10 min | Q13526 | Potency, µM (highest dose often 115 µM), without a hit: at the top dose activity, negative = inhibition, most hits filed as inhibitors | AID 504891 | hit rate 0.009% among 390,000; active = well fitted inhibition curve with a large enough effect in the polarisation, with a control signal flat, not every such curve was filed as active; inconclusive = small, poorly fitted or top-dose-only effect, or effect the other way, or a change in a side signal; inactive = no such curve, though single readings can be large or run the other way; the % refers to the polarisation; also: % is scaled to controls: 0 for no effect and ±100 for the full control effect
PLK1 PBD block = PLK1 (human) polo-box domain binding inhibition | Potency, µM, for the others: max response, negative = inhibition, hits mostly inhibitors | AID 720504 | Plk1 PBD binding of FITC phosphopeptide, fluorescence polarization | hit rate 2.8% among 360,000; also: series mostly up to about 57 µM; % is scaled to controls: 0 for no effect and ±100 for the full control effect; nearly all actives have a fitted effect of over 65% in size
VDR inh = blocks the human vitamin D receptor; P11473; VDR-SRC2-3 peptide fluorescence polarization, 2 h; Potency, µM, inactives show max response, negative = inhibition, usual class: inhibitors; hit rate 0.93% among 400,000; AID 504847; also: % is scaled to controls: 0 for no effect and ±100 for the full control effect
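FP read-out; VDR + SRC2-3 coactivator peptide; 23 nl compound by pintool; 2 h RT incubation; reagents held at 4 deg C, protected from light.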
TDP1 inh = blocks human tyrosyl-DNA phosphodiesterase 1; Q9NUW8; recombinant TDP1, AlphaScreen DNA substrate cleavage; Potency, µM (series often up to 130 µM), for the others: at the highest dose activity change, negative = inhibition, actives largely listed as inhibitors; hit rate 0.28% among 350,000; AID 485290; also: % is scaled to controls: 0 for no effect and ±100 for the full control effect; nearly all actives have a fitted effect of over 40% in size
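E. coli-derived human Tdp1, 1 nM final. Cpd preinc 15 min RT; substrate 15 nM final, 5 min RT; AS bead mix 10 ug/ml final, 10 min RT. Signal loss = tyrosine-FITC cleavage. No-enzyme wells = max signal.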
S-ASM inh = blocks human secretory acid sphingomyelinase; P17405; placental ASM, HMU-PC fluorogenic substrate, 60 min; Potency, µM (titrated, usually from 57.5 µM), inactives show at the top dose activity change, negative = inhibition, most hits filed as inhibitors; hit rate 0.006% among 340,000
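Steps: dispense placental human ASM, pin compound, wait 10 min at room temperature, add HMU-PC0 substrate at 9 uM final, incubate 60 min at 37 °C, add stop solution raising pH to 10, read fluorescence.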
Tb PFK block = inhibitors of T. brucei phosphofructokinase; Potency, µM (doses to about 57.5 µM), for the others: top-dose activity, negative = inhibition, usual class: inhibitors; O15648; hit rate 0.17% among 330,000; AID 485367; T. brucei PFK, ADP-Glo luminescence;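 also: 0% = uninhibited 1x PFK enzyme wells and -100% = no-enzyme wells; nearly all actives have a fitted effect of over 60% in size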
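PFK 1.25 nM, F6P 0.5 mM, ATP 0.1 mM, 0.1 M TEA pH 8.0, 5 mM MgCl2, 0.01% Tween20, 0.1% BSA; 45 min RT. ADP-Glo readout. qHTS titration up to 57 uM; curves fitted, compounds curve-classed.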
* hit, by the source's call; u = inconclusive; x = no result given; [ ] = dose if it differs, or a comment. Unless noted, calls follow the shape of the dose curve; as a rule, active = well fitted curve in the direction sought with a large enough effect; inconclusive = small, poorly fitted or top-dose-only effect, or another doubt; inactive = no such curve, though single readings can be large; an effect the other way counts as inactive or inconclusive. Potency is read from the fitted curve at half-maximal effect.

SMILES	Pin1 inhibitor	PLK1 PBD block	VDR inh	TDP1 inh	S-ASM inh	Tb PFK block
O=C1C(O)=C(O)C(=O)c2ccccc21	u	-16%	8.9µM*	x	0%	x
CCOC(=O)C1C(=O)NC(SC)=C(C#N)C1c1ccccc1F (stereo not drawn)	-8%	-16%	-14%	6%	-1%	-3%
O=C(CSc1cccc[n+]1[O-])c1cccs1	-3%	24µM*	7%	5%	-3%	1%
O=c1[nH]n(-c2ccccn2)c(=O)c2ccccc12	-13%	30µM*	u	4%	5%	2%
Cc1c(NC(=O)Nc2ccc([N+](=O)[O-])cc2)c(=O)n(-c2ccccc2)n1C	-16%	9.5µM*	u	x	1%	2%
COc1ccccc1NS(=O)(=O)c1cc(NC(=O)c2ccccc2[N+](=O)[O-])ccc1N1CCOCC1	5%	u	17%	3%	-7%	0%
CCOC(=O)c1cnc(SC2CCc3ccccc3C2=O)nc1N (stereo not drawn)	u	27µM*	10%	5%	2%	-6%
Cc1ccc(/C=N/NC(=O)c2nnn(-c3nonc3N)c2CSc2ccccc2)cc1	2%	-1%	-15%	x	-1%	-6%
O=C(NC(=O)c1ccc(Cl)cc1)Nc1cc(N2CCCCC2)ncn1	-8%	27µM*	u	x	5%	x
CCC(=O)Nc1ccc(C)cc1-c1nc2ccccc2n(C(C)C(=O)Nc2ccccc2CC)c1=O (stereo not drawn)	-1%	x	9%	9%	x	x
CC(Sc1n[nH]c(N)n1)C(=O)Nc1ccc(Cl)cn1 (stereo not drawn)	1%	-9%	-25%	5%	3%	0%
CC1(C)Cc2c(sc3ncn(N)c(=N)c23)CO1	1%	-7%	0%	3%	-4%	18%
COc1ccc(NC(=S)NNS(=O)(=O)c2ccc3ccccc3c2)c(OC)c1	3%	30µM*	u	1%	9%	-2%
COc1cccc(NC(=O)c2nc(S(C)(=O)=O)ncc2Cl)c1	5%	24µM*	20µM*	3%	1%	-16%
C=C(C)C(=O)OCCCCCCOc1ccc(C(=O)O)cc1	-17%	u	1%	25µM*	-2%	-5%
C=CCn1c(SCC(C)=O)nc2scc(-c3ccco3)c2c1=O	-12%	u	79µM*	8%[0.0935 µM]	-3%	u
CCc1ccc(C(=O)c2cn(CC(=O)Nc3cc(OC)ccc3OC)c3ccc(Cl)cc3c2=O)cc1	8%	x	-16%	6%	x	x
C=CCNC(=O)/C(C#N)=C/c1ccc(OS(=O)(=O)c2ccc(C)cc2)c(OC)c1	1%	u	28µM*	3%	4%	1%
C=CCn1nnnc1-c1cccc(Cl)c1	1%	27µM*	-5%	0%	-5%	-5%
COc1ccc(F)cc1C(=O)C1CCCN(Cc2cnc(N3CCCC3)s2)C1 (stereo not drawn)	-8%	-22%	11%	3%	3%	-2%
CO[C@@H](CCO)C[C@H]1O[C@H](C(=O)OC(C)C)CC[C@@H]1C	x	x	2%	4%	x	x
COc1ccc(NC(=O)CC2C(=O)N(c3ccccc3)C(=O)N2CCc2sccc2C)cc1 (stereo not drawn)	-2%	x	u	1%	x	x
CCCCn1c(=O)[nH]c2nc3cc(N)ccc3nc2c1=O	x	4.7µM*	u	8%	-1%	-1%
CCC(=S)/C=C1\Sc2ccccc2N1CCCS(=O)(=O)O	-19%	u	71µM*	-2%	0%	-6%
CCCCCCCCCCCCCCCC(=O)OCC(O)C1OC(=O)C(O)=C1O (stereo not drawn)	x	x	5µM*	u	x	x
O=C(CSc1nccn1Cc1ccc(F)cc1)NCc1ccc(F)cc1	-13%	x	2%	-3%	x	x

Screens deposited in PubChem by National Center for Advancing Translational Sciences (NCATS).
